In PubChem BioAssay (EPA / NIEHS):
Several values for one entry are separate records, joined by “and”; a condition that tells them apart may be missing. Equal values may be shown once. The source holds several records for some structures; these can differ, active in one and inactive in another. Activity calls are given as the source filed them. Rule for the calls: active = hit-call score of the fitted dose curve at least 0.9, where 1 is the maximum; inactive = score below 0.9.

Assay: ATG_NRF2_ARE_CIS: Attagene CIS-FACTORIAL HepG2 Assay for human Nuclear Factor Erythroid 2 Related Factor 2 (NFR2) response to Antioxidant Response Elements (ARE) (AID 2282992)
Details: HepG2 Attagene ARE/NRF2 reporter, transcription factor activity; actives raise or lower the signal
Protocol: ATG_CIS is a cell-based, multiplexed-readout assay that uses HepG2, a human liver cell line, with measurements taken at 24 hours after chemical dosing in a 24-well plate.ATG_NRF2_ARE_CIS is one of 52 assay component(s) measured or calculated from the ATG_CIS assay. It is designed to make measurements of mRNA induction, a form of inducible reporter, as detected with fluorescence intensity signals by Reverse transcription polymerase chain reaction (RT-PCR) and Capillary electrophoresis technology.Data from the assay component ATG_NRF2_ARE_CIS was analyzed into 1 assay endpoint. This assay endpoint, ATG_NRF2_ARE_CIS, was analyzed with bidirectional fitting relative to DMSO as the negative control and baseline of activity. Using a type of inducible reporter, measures of mRNA for gain or loss-of-signal activity can be used to understand the reporter gene at the transcription factor-level as they relate to the gene NFE2L2. Furthermore, this assay endpoint can be referred to as a primary readout, because this assay has produced multiple assay endpoints where this one serves a reporter gene function. To generalize the intended target to other relatable targets, this assay endpoint is annotated to the dna binding intended target family, where the subfamily is basic leucine zipper.
Human liver HepG2 cells are transiently transfected with multiple reporter transcription units (MRTUs) in 6-well plates using FuGene 6 reagent (Roche; 3 ml FuGene/1 mg DNA). The MRTU constructs are regulated by a cis-regulating element (promoter). […] A major difference between the CIS and TRANS system is that in CIS activities of endogenous TFs are measured, whereas the TRANS assay evaluates changes in activities of exogenous, chimeric NR-Gal4 proteins. […] At the end of 24 hour incubation, total RNA was isolated using TriZol reagent (Invitrogen). The isolated RNA is then reverse-transcribed using oligo(dT) primer and Mo-MLV reverse transcriptase (Invitrogen) with DNAse I (Ambion) treatment for 30 min. The one-tenth of the produced cDNA was amplified by PCR using Taq DNA polymerase (Invitrogen) and two reporter sequence-specific primers. The PCR products were fluorescently labeled by primer extension with 6-arboxyfluorescein (6-FAM) 5'-labeled reporter sequence-specific primer (2 min at 95 C, 20 s at 68 C and 10 min at 72 C) and these products were digested with 5U of HpaI (New England Biolabs) for 2h at 37 C. The fragments were purified using Qiaquick PCR columns (Qiagen), analyzed on an ABI 3130xL genetic analyzer (Applied Biosystems) with peak positions identified by using a set of X-rhodamine (ROX)-labeled MapMarker1000 molecular weight standards (BioVentures). The raw capillary electrophoresis data was processed using Attagraph software (Attagene).
For `Nc1ccc(-c2ccc(N)cc2)cc1`, the outcome was “inactive”.
For `CC#Cc1cc(C)nc(Nc2ccccc2)n1`, the AC50 was 56.5 µM (active).
With `CCC(C)(c1ccc(O)cc1)c1ccc(O)cc1` the AC50 was 20 µM (active) and 15.3 µM (active) and 9.27 µM (active) and the outcome was “inactive”.
In the case of `Clc1ccc(C(c2ccccc2Cl)C(Cl)(Cl)Cl)cc1` (stereo not given), the AC50 is reported as 41.4 µM (active) and 39.6 µM (active) and 21.3 µM (active) and the outcome is reported as “inactive”.
For `N#Cc1ccc(N(CC(N)=O)CC(F)(F)F)cc1C(F)(F)F`, the AC50 was 170 µM (active).
With `Cc1ccccc1O` the outcome was “inactive”.
In the case of `Oc1c(Cl)c(Cl)c(Cl)c(Cl)c1Cl`, the AC50 is reported as 13.7 µM (active) and 12.5 µM (active) and 2.62 µM (active).
For `CCC(=O)O[C@H]1CC[C@H]2[C@@H]3CCC4=CC(=O)CC[C@]4(C)[C@H]3CC[C@]12C`, the AC50 was 158 µM (active) [middle of 4 runs].
With `CCOP(=S)(OCC)SCSC(C)(C)C` the AC50 was 67 µM (active) and the outcome was “inactive”.
With `NS(=O)(=O)C(F)(F)C(F)(F)C(F)(F)C(F)(F)C(F)(F)C(F)(F)C(F)(F)C(F)(F)F` the AC50 was 28.9 µM (active) and 268 µM (active) and 15.4 µM (active).
With `C[C@]12CCC(=O)C=C1CC[C@@H]1[C@@H]2CC[C@@]2(C)[C@H]1CC[C@]2(C)O` the AC50 was 60.3 µM (active) and 53.6 µM (active) and 91.5 µM (active).
For `C[C@]12CCC(=O)C=C1CC[C@@H]1[C@@H]2CC[C@]2(C)C(=O)CC[C@@H]12`, the outcome was “inactive”.
With `Cc1ccccc1[N+](=O)[O-]` the outcome was “inactive”.
In the case of `CC1=C2C[C@H]3[C@@H](CC=C4C[C@@H](O)CC[C@@]43C)[C@@H]2CC[C@]12O[C@@H]1C[C@H](C)CN[C@H]1[C@H]2C`, the outcome is reported as “inactive”.
In the case of `CO/C=C(/C(=O)OC)c1ccccc1COc1cccc(C(F)(F)F)n1`, the AC50 is reported as 5.41 µM (active).
With `CN(C)CCO` the outcome was “inactive”.
For `Cc1cc(O)ccc1Cl`, the outcome was “inactive”.
For `ClC1=C(Cl)[C@]2(Cl)[C@@H]3[C@H]4C[C@H]([C@@H]5O[C@H]45)[C@@H]3[C@@]1(Cl)C2(Cl)Cl`, the outcome was “inactive”.
In the case of `c1ccc(-c2ccccc2)cc1`, the outcome is reported as “inactive”.
With `Clc1ccc(C(Cl)(Cl)Cl)cc1` the outcome was “inactive”.
With `CCCN(CCC)N=O` the outcome was “inactive”.
With `Nn1cnnc1` the outcome was “inactive”.
In the case of `O=NN(c1ccccc1)c1ccccc1`, the AC50 is reported as 78.9 µM (active).
With `O=S(=O)(O)C(F)(F)C(F)(F)C(F)(F)C(F)(F)F` the outcome was “inactive”.
For `Sc1ccccc1`, the AC50 was 66 µM (active) and the outcome was “inactive”.
For `O=C(O)C(F)(F)C(F)(F)C(F)(F)C(F)(F)C(F)(F)C(F)(F)C(F)(F)C(F)(F)C(F)(F)F`, the AC50 was 59.6 µM (active) and 12.3 µM (active) and 24.7 µM (active).
In the case of `CCOCCOC(C)=O`, the outcome is reported as “inactive”.
For `C1CC2OC2CC1C1CO1` (stereo not given), the AC50 was 123 µM (active).
In the case of `CCNc1nc(NC(C)C)nc(SC)n1`, the outcome is reported as “inactive”.
With `CC(C)(c1ccccc1)c1ccc(O)cc1` the AC50 was 33.4 µM (active) and 45.2 µM (active) and 22.5 µM (active).
For `Cc1ccc(O)c(C)c1`, the AC50 was 7.51 µM (active).
With `C=CC(N)=O` the AC50 was 66.5 µM (active).
In the case of `CCCCCCCCCc1ccc(O)cc1`, the AC50 is reported as 11.1 µM (active) and 26.6 µM (active) and 14.3 µM (active).
With `Cc1cccc(C)c1N` the outcome was “inactive”.
For `Oc1ccc(C(c2ccc(O)cc2)(C(F)(F)F)C(F)(F)F)cc1`, the AC50 was 11.1 µM (active) [middle of 4 runs].
In the case of `O=C(N[C@H]1CN2CCC1CC2)c1cc2ccoc2cn1`, the outcome is reported as “inactive”.
